The results in this text go back to PubChem BioAssay (NCATS).

Inconclusive results are not listed. Entries that show only a call come without a potency. The source made the active and inactive calls. The call rests on the fitted dose curve; in most records, active means well fitted cell-killing curve with a large enough effect; inconclusive means small, poorly fitted or top-dose-only effect; inactive means flat fitted curve, though single readings scatter.
Potency means the concentration at half of the fitted maximal effect.

The assay is described as follows: Cell Viability - LYMP2-002 (AID 977).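 Further: compound exposure lasted 24 h at 37 °C.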 As to conditions: LYMP2-002 lymphoblastoid cell viability, qHTS; series mostly up to 92.2 µM. The text has this:
NIH Chemical Genomics Center [NCGC]
NIH Molecular Libraries Screening Centers Network [MLSCN]
National Institutes of Environmental Health Sciences [NIEHS]
National Toxicology Program [NTP]
We have developed a 1536-well cell-based assay for quantitative high throughput screening (qHTS) against a number of cell lines to determine in vitro cytotoxicity of small molecules. This particular assay uses a human lymphoblastoid cell line (LYMP2-002) purchased from Coriell Institute for Medical Research.
NCGC Assay Protocol Summary:
The CellTiter-Glo luminescent cell viability assay (Promega) is a homogeneous method to measure the number of viable cells in culture. The end point readout of this assay is based on quantitation of intracellular ATP, an indicator of metabolic activity, using the luciferase reaction. Luciferase catalyzes the oxidation of beetle Luciferin to oxyluciferin and light in the presence of ATP. The luminescent signal is proportional to amount of ATP present.
Using the CellTiter-Glo luminescent cell viability assay, the amount of cellular ATP was measured in the lymphoblastoid cell line with complete culture medium following compound treatment for 24 hours. The assay was performed in opaque white Kalypsys 1536-well plates. In the screen, tetraoctylammonium bromide was used as positive control. Library compounds were measured for their ability to cause acute toxicity in the cell line, as reflected by a decrease in intracellular ATP levels, in a concentration-dependent manner. […] AC50 values were determined from concentration-response data modeled with the standard Hill equation.
qHTS protocol for CellTiter Glo lymphoblastoid cellular assay
[Step] [Parameter] [Value] [Description]
1. Reagent; 5 uL; 2500 lymphoblastoid cells/well
2. Time; 5 hr; 37 C incubation
4. Controls; 23 nL; Tetraoctylammonium bromide 6.4pM to 92 uM
5. Time; 24 hr; 37 C incubation
6. Reagent; 5 uL; CellTiter Glo reagent
7. Time; 30 min; Room Temperature
8. Detection; Luminescence; Viewlux plate reader
Keywords: cell viability, cytotoxicity, lymphoblastoid cell line, luminescence, NTPHTS, NTPHTS_NCGC, NIEHS, DSSTox, MLSMR, MLSCN, NIH Roadmap, qHTS, NCGC
(In general: qHTS replaces the single test concentration by a dilution series.)
With `CC(=O)c1ccc(S(=O)(=O)NC(=O)NC2CCCCC2)cc1`, the Potency result is “inactive”.
Regarding `CC/C(=C(\c1ccccc1)c1ccc(OCCN(C)C)cc1)c1ccccc1`, the Potency was 39.8 µM (active).
With `CCCNC(=O)NS(=O)(=O)c1ccc(Cl)cc1` the entry was “inactive”; with `CN(C)CCC(c1ccccc1)c1ccccn1` (configuration not stated), “inactive”; with `O=c1c(-c2ccc(O)cc2)coc2cc(O)ccc12`, “inactive”.
Take `O=C(O)Cc1cccc2ccccc12`: the Potency entry is “inactive”.
For the compound `O=c1c(O)c(-c2ccc(O)cc2)oc2cc(O)cc(O)c12`, the Potency result is “inactive”.
For `O=C1NC(=O)C(c2ccccc2)(c2ccccc2)N1`, the Potency result was “inactive”.
The same measure for `O=c1[nH]cnc2c1ncn2[C@H]1CC[C@@H](CO)O1`: “inactive”; for `CCCCC1C(=O)N(c2ccccc2)N(c2ccccc2)C1=O`: “inactive”.
On to `CCn1cc(C(=O)O)c(=O)c2ccc(C)nc21`, for which the Potency entry is “inactive”.
In the case of `CC(=O)O[C@]1(C(C)=O)CC[C@H]2[C@@H]3C=C(Cl)C4=CC(=O)[C@@H]5C[C@@H]5[C@]4(C)[C@H]3CC[C@@]21C`, the Potency result was “inactive”.
